According to PubChem BioAssay (NCATS):
Where “and” joins values, the source holds several entries; their conditions need not be identical. Identical values can stand only once. Results filed as inconclusive are left out. More than one record can exist for a structure, and the calls need not agree. Calls of active or inactive are those of the source. The call rests on the fitted dose curve; in most records, active means well fitted curve in the direction sought with a large enough effect; inconclusive means small, poorly fitted or top-dose-only effect, or another doubt; inactive means no such curve, though single readings can be large; an effect the other way counts as inactive or inconclusive.

Key:
[1] = qHTS assay for measurement of the activity of small molecule inhibitors on Zika virus induced Caspase-3 activity in human astrocytoma cells (AID 1224859)
Procedure, shortened: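 Luminescence read-out (Caspase-Glo 3/7, 30 min RT) of caspase activity in SNB-19 cells infected 6 h with ZIKV, 2 FFU/cell, after 1 h compound pretreatment; % inhibition from induction normalised to uninfected (0%) and infected (100%) wells.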

[2] = qHTS Screen of the MIPE 4.0 Collection Against Ewings Sarcoma (RDES) (AID 1259252); further: nearly all actives have a fitted effect of over 35% in size; further: potency means the concentration at half of the fitted maximal effect
Procedure, shortened: (§1)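 Log-phase cells in RPMI with 5% FBS attached for 4 h, then received compounds as a titration for 48 h at 37C, 5% CO2. Viability was read by CellTiter-Glo luminescence and normalized to DMSO and no-cell wells.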

[3] = qHTS Screen of the MIPE 4.0 Collection Against Ewings Sarcoma (TC71) (AID 1259253); further: nearly all actives have a fitted effect of over 40% in size; further: potency means the concentration at half of the fitted maximal effect
Procedure, shortened: as §1

[4] = qHTS Screen of the MIPE 4.0 Collection Against Ewings Sarcoma (EW8) (AID 1259255); further: nearly all actives have a fitted effect of over 35% in size; further: potency means the concentration at half of the fitted maximal effect
Procedure, shortened: as §1

[5] = qHTS Screen of the MIPE 4.0 Collection Against Ewings Sarcoma (TC32) (AID 1259256); further: nearly all actives have a fitted effect of over 45% in size; further: potency means the concentration at half of the fitted maximal effect
Procedure, shortened: as §1

[6] = Identifying Small Molecule Inhibitors of Pancreatic Cancer Stem Cells (SN12C, Spheroid) (AID 1259360); conditions: Potency: SN12C spheroid viability; further: potency means the concentration at half of the fitted maximal effect
Procedure, shortened: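 Viability is scored by CellTiter-Glo luminescence 48 h after dosing, expressed as percent activity against vehicle and no-cell references. Spheroid formats rely on cells cultured 14 days in stem cell media beforehand.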

[7] = Identifying Small Molecule Inhibitors of Pancreatic Cancer Stem Cells (A278, Adherent) (AID 1259361); further: nearly all actives have a fitted effect of over 35% in size
Procedure, shortened: (§2)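 Spheroids grown 14 days in stem cell media on hydrogel-coated nonadherent plates; 2D lines seeded directly. Compounds added after 4 h attachment, 48 h at 37C, 5% CO2; CellTiter-Glo luminescence normalized to DMSO (no inhibition) and no-cell wells (full inhibition).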

[8] = P-glycoprotein substrates identified in KB-3-1 adenocarcinoma cell line, qHTS therapeutic library screen (AID 1346986); further: nearly all actives have a fitted effect of over 60% in size;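 further: potency means the concentration at half of the fitted maximal effect; potency is for cytotoxicity meaning loss of cell viability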
Procedure, shortened: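 Viability by CellTiter-Glo after 72 h compound exposure at 37 degree C, 5% CO2. Cytotoxic call: curve class -1.1 to -2.4, maximum response >50%, AC50 < 10 uM, compared across KB-3-1 and P-gp-overexpressing KB-8-5-11.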

[9] = P-glycoprotein substrates identified in KB-8-5-11 adenocarcinoma cell line, qHTS therapeutic library screen (AID 1346987); further: nearly all actives have a fitted effect of over 65% in size; further: potency means the concentration at half of the fitted maximal effect
Procedure, shortened: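 In this qHTS, P-gp-rich KB-8-5-11 cells received library compounds across a concentration range. Viability was quantified by luminescence after 72 h at 37 degree C.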

[10] = NS1 protein of Zika virus - qHTS assay to identify small molecule inhibitors in human HEK 293 cells (AID 1347053); further: nearly all actives have a fitted effect of over 55% in size; further: potency means the concentration at half of the fitted maximal effect
Procedure, shortened: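 Compound-treated (1 h pre-infection) HEK 293 cells infected with ZIKV MR766, MOI = 0.5; after 24 h at 37 C, NS1 read by TR-FRET; data normalized to uninfected and infected controls.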

[11] = Identifying Small Molecule Inhibitors of Pancreatic Cancer Stem Cells (Panc1, Spheroid) (AID 1259359);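 further: potency means the concentration at half of the fitted maximal effect; compound exposure lasted 48 h before reading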
Procedure, shortened: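 Spheroids grown 14 days in stem cell media on nonadherent hydrogel before screening; cells attached 4 h, then compound exposure 48 h at 37C, 5% CO2. CellTiter-Glo luminescence normalized to DMSO (no inhibition) and no-cell wells (full inhibition).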

[12] = Identifying Small Molecule Inhibitors of Pancreatic Cancer Stem Cells (Panc1, Adherent) (AID 1259362); conditions: Potency: viability; further: potency means the concentration at half of the fitted maximal effect
Procedure, shortened: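 Adherent (2D) versus sphere (3D) formats; spheres generated 14 d in SCM beforehand. Compound transferred by pin tool after 4 h, 48 h incubation, CellTiter-Glo endpoint.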

[13] = Identifying Small Molecule Inhibitors of Pancreatic Cancer Stem Cells (SN12C, Adherent) (AID 1259358);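 further: cell survival measured after 48 h of compound exposure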; further: potency means the concentration at half of the fitted maximal effect
Procedure, shortened: as §2

Row | Compound | Potency [1] | Potency [2] | Potency [3] | Potency [4] | Potency [5] | Potency [6] | IC50 (viability decrease) [7] | Potency [8] | Potency [9] | Potency [10] | Potency [11] | Potency [12] | Potency [13]
1 | O=C(c1ccc(Nc2nccc(-c3cc4ccccc4s3)n2)cc1)N1CCC(N2CCCC2)CC1 | inactive | 18.7 µM (active) | 18.7 µM (active) | 20.9 µM (active) | 20.9 µM (active) | 23.5 µM (active) | 18.7 µM (active) | 6.51 µM (active) | 8.33 µM (active) and 16.4 µM (active) and 20.6 µM (active) | 6.62 µM (active) | – | – | –
2 | O=C(O)c1ccc2c(c1)nc(Nc1cccc(Cl)c1)c1ccncc12 | inactive | 4.18 µM (active) | 4.69 µM (active) | 7.43 µM (active) | 5.9 µM (active) | – | 16.6 µM (active) | 5.8 µM (active) | inactive and 14.6 µM (active) | – | – | – | –
3 | CCN1CCN(CC(=O)Nc2ccc(-c3cccc4c(=O)cc(N5CCOCC5)oc34)c3sc4ccccc4c23)CC1 | inactive | 8.33 µM (active) | 6.62 µM (active) | 16.6 µM (active) | 1.32 µM (active) | 14.8 µM (active) | 4.18 µM (active) | 1.88 µM (active) | 2.96 µM (active) | inactive | 16.6 µM (active) | 23.5 µM (active) | –
4 | N#Cc1c(O)c2c(-c3ccc(-c4ccccc4O)cc3)csc2[nH]c1=O | inactive | 14.8 µM (active) | 18.7 µM (active) | 20.9 µM (active) | 23.5 µM (active) | – | inactive | inactive | – | inactive | – | inactive | –
5 | CC(C)(C)OC(=O)Nc1ccc(-c2cc(C(=O)NCCCCCCC(=O)NO)no2)cc1 | inactive | 2.09 µM (active) | 2.96 µM (active) | 1.32 µM (active) | 1.66 µM (active) | 16.6 µM (active) | 2.35 µM (active) | – | 8.33 µM (active) | 26.4 µM (active) | – | – | –
6 | Cn1cc(-c2[nH]c3cc(NC(=O)[C@H](N)C4CCCCC4)cc4c3c2C=NNC4=O)cn1 | inactive | 0.833 µM (active) | 0.59 µM (active) | 0.372 µM (active) | 0.372 µM (active) | 4.18 µM (active) | 2.64 µM (active) | – | inactive | 0.332 µM (active) | – | – | 14.8 µM (active)
7 | O=C(O)[C@H](Cc1c[nH]c2ccccc12)N1C(=O)c2ccccc2C1=O | inactive | inactive | inactive | inactive | inactive | inactive | – | – | – | inactive | – | inactive | inactive
8 | O=C(O)c1ccc2cc(-c3ccc(O)c(C45CC6CC(CC(C6)C4)C5)c3)ccc2c1 | inactive | 1.32 µM (active) | 0.59 µM (active) | 1.66 µM (active) | 0.372 µM (active) | – | 0.935 µM (active) | – | – | 0.59 µM (active) | – | – | 2.64 µM (active)
9 | COc1cc(C(C)C)c2c(c1)S(=O)(=O)N(COc1cc(=O)n3cccc(OCCN4CCCCC4)c3n1)C2=O | inactive | 10.5 µM (active) | 18.7 µM (active) | 26.4 µM (active) | 20.9 µM (active) | inactive | – | inactive | – | – | – | – | inactive
10 | Cc1ccc(C(=O)Nc2cccc(C(F)(F)F)c2)cc1-c1ccc2nc(NCCN3CCOCC3)ncc2c1 | inactive | 14.8 µM (active) | 14.8 µM (active) | 14.8 µM (active) | 11.8 µM (active) | – | 2.64 µM (active) | 8.2 µM (active) | 16.6 µM (active) and 11.6 µM (active) | – | – | 11.8 µM (active) | –
11 | Cc1ccc(C(N)=O)cc1Nc1nccc(-c2cn(C(C)C)c3cnccc23)n1 | inactive | 14.8 µM (active) | 8.33 µM (active) | 18.7 µM (active) | 16.6 µM (active) | – | 8.33 µM (active) | – | 20.6 µM (active) | – | – | – | –
12 | C=CC(=O)Nc1cccc(Oc2nc(Nc3ccc(N4CCN(C)CC4)cc3OC)ncc2Cl)c1 | inactive | 0.0187 µM (active) | 0.0074 µM (active) | 0.0209 µM (active) | 0.0148 µM (active) | – | – | – | – | 33.2 µM (active) | – | inactive | 23.5 µM (active)
13 | CC(=O)SC[C@@H](C)C(=O)N1CCC[C@H]1C(=O)N[C@@H](Cc1ccccc1)C(=O)O | inactive | inactive | inactive | inactive | inactive | inactive | – | – | inactive | inactive | – | inactive | –
14 | COc1ccc(CC2SC(=O)NC2=O)cc1C(=O)NCc1ccc(C(F)(F)F)cc1 (centres undefined) | inactive | inactive | inactive | inactive | inactive | inactive | inactive | – | inactive | inactive | – | – | inactive
15 | c1cc(-c2cnn3cc(-c4ccc(OCCN5CCCCC5)cc4)cnc23)ccn1 | inactive | 20.9 µM (active) | 14.8 µM (active) | 18.7 µM (active) | 20.9 µM (active) | inactive | 26.4 µM (active) | 6.51 µM (active) | – | – | – | – | –
16 | Nc1ccccc1NC(=O)c1ccc(CNC(=O)OCc2cccnc2)cc1 | inactive | 9.35 µM (active) | 2.35 µM (active) | 2.35 µM (active) | 1.66 µM (active) | inactive | inactive | – | 11.8 µM (active) and 9.2 µM (active) | inactive | – | – | inactive
